Source: PubChem
This excerpt belongs to a sample that is enriched for hits.
FBPA Giardia inh: qHTS Assay for Inhibitors of Fructose-1,6-bisphosphate Aldolase from Giardia Lamblia. 290,000 compounds, 0.71% hits. Potency, µM (series often up to 59.6 µM), for inactives: at the highest dose activity, negative = inhibition, most hits filed as inhibitors. purified Giardia FBPA. A8B2U2. AID 2451, 2010; further: nearly all actives have a fitted effect of over 55% in size
Target sequence (A8B2U2 whole entry, looked up): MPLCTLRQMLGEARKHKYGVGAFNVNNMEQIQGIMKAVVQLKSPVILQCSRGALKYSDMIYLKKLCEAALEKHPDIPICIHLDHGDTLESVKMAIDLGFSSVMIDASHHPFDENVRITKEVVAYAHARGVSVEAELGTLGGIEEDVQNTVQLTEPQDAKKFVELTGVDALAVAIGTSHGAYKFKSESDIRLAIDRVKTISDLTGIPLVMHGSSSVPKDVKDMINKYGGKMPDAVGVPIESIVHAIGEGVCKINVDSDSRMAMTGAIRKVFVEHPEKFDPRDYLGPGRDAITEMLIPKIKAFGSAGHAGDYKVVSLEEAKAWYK
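Giardia FBPA (40 nM reagent) was preincubated 10 min at RT with compound (up to 57.5 uM final), then substrate plus GAPDH/TPI/NAD/arsenate coupling system with diaphorase/resazurin was added; resorufin fluorescence (525/598 nm) was read after 20 min.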
Cruzain inh Det: qHTS Assay for Promiscuous and Specific Inhibitors of Cruzain (with detergent) | Cruzipain (Trypanosoma cruzi), P25779 | purified cruzain, Z-FR-AMC fluorescence, 0.01% Triton | Potency, µM, for inactives: max response, negative = inhibition, hits mostly inhibitors | 200,000 compounds, 0.43% hits;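 further: plate controls were neutral wells for no effect and buffer without enzyme for full effect; nearly all actives have a fitted effect of over 40% in size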
Target sequence (P25779 123-467 limits assumed): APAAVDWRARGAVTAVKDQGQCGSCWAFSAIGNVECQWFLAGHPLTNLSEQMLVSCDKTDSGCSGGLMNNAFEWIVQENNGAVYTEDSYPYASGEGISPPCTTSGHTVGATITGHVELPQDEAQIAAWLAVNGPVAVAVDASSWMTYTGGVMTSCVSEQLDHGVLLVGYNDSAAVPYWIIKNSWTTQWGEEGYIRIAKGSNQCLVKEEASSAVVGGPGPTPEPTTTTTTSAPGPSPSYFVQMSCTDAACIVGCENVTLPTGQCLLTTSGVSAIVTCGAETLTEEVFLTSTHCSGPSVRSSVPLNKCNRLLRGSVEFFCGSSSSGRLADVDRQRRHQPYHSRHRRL
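Steps: dispense cruzain (1.5 nM final) in acetate buffer pH 5.5 with DTT and 0.01% Triton X-100; pin-transfer compounds; incubate 15 min RT; add Z-FR-AMC (2 uM final); read fluorescence every 30 s, using the 60 s intensity change.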
Cruzain inh noDet: qHTS Assay for Promiscuous and Specific Inhibitors of Cruzain (without detergent). 200,000 compounds, 2.3% hits. purified cruzain, Z-FR-AMC fluorescence, no detergent. Potency, µM, for the others: max response, negative = inhibition, hits mostly inhibitors. AID 1476, 2009;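 further: plate controls were enzyme without inhibitor for no effect and buffer without enzyme for full effect; nearly all actives have a fitted effect of over 40% in size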
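Detergent-free condition (0.00005% Triton X-100) in acetate buffer pH 5.5 with DTT. 1.5 nM enzyme and compound were pre-mixed 15 min, then 2 uM Z-FR-AMC substrate added; reaction progress from fluorescence change between first and third reads (60 s).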
Numbers without * were called inactive; ? = inconclusive; . = not tested or not shown; [ ] = remark or other dose. The call rests on the fitted dose curve; in most records, active means well fitted curve in the direction sought with a large enough effect; inconclusive means small, poorly fitted or top-dose-only effect, or another doubt; inactive means no such curve, though single readings can be large; an effect the other way counts as inactive or inconclusive. Unless noted, on the % scale 0 is the no-effect control and ±100 the full control effect; potency means the concentration at half of the fitted maximal effect.

SMILES	FBPA Giardia inh	Cruzain inh Det	Cruzain inh noDet
O=C(/C=C/c1ccco1)NC(=S)Nc1cccc([N+](=O)[O-])c1	-15.0%	-16.5%	31.6µM*
COc1ccc(CN(C)CCc2ccccn2)cc1OC	6.29µM*	0.9%	17.4%
Nc1nc(N2CCN(c3cccc(Cl)c3)CC2)n[nH]1	-1.5%	.	.
CC(=O)c1ccc(NC(=O)c2ccc3nc(-c4ccco4)c(-c4ccco4)nc3c2)cc1	?	14.1µM*	?
O=C(O)c1cc(-c2ccc(-c3ccccc3)cc2)nc2cc3ccccc3cc12	.	-6.2%	-6.1%
COc1cccc(-c2nc(N3CCN(C)CC3)c3ccccc3n2)c1	1.1%	0.9%	-8.4%
CCCN(CCC)C(=O)c1nn(C)c2c1CSc1ccccc1-2	.	1.6%	2.8%
Cc1ccccc1NN=Nc1nc2c([nH]1)c(=O)n(C)c(=O)n2C	-21.3%	-4.7%	0.1%
Cc1ccc2c(=O)cc(C(=O)Nc3sc4c(c3C(=O)NCC3CCCO3)CCCC4)oc2c1C (stereo not drawn)	.	-1.4%	1.7%
CC(=O)c1ccc2c(c1)C1C(Cl)C(Sc3ccccc3[N+](=O)[O-])CC1C(c1ccccc1[N+](=O)[O-])N2 (stereo not drawn)	?	-10.6%	3.16µM*
CCOC(=O)c1ccc(N2CCN(c3cc(C)ccc3C)CC2)c(NC(=O)Nc2ccc(Cl)cc2)c1	.	1.6%	?
COc1ccc(Cn2c(=O)c3oc4ccccc4c3n(Cc3ccccc3)c2=O)cc1	.	-0.5%	-0.9%
COc1cc(NC(=O)CN2C(=O)NC(C)(c3ccccc3)C2=O)c(C)cc1[N+](=O)[O-] (stereo not drawn)	2.7%	-5.1%	-11.4%
Oc1oc(-c2ccccc2)nc1C=Nc1ccccc1	-6.2%	-9.6%	-9.5%
CCCCc1sc(-c2c(C#N)c(N)nc3c2CCCCC3)cc1[N+](=O)[O-]	-0.6%	-5.8%	-4.5%
Cc1ccc(Nc2nc(Nc3ccc(C)cc3)nc(SC3=NCCS3)n2)cc1	-1.1%	1.9%	25.1µM*
COc1ccc(Cl)cc1NC(=O)c1cc(C)nc2c1c(C)nn2-c1ccccc1	.	0.4%	3.1%
N#Cc1cccc(CS(=O)(=O)c2nc3ccccc3s2)c1	-9.2%	0.4%	-5.8%
COCC(C)NC(=O)CSc1nc2ccccc2n1CCc1ccccc1 (stereo not drawn)	-3.4%	0.3%	9.8%
Cc1ccc(S(=O)(=O)N2CCCc3cc(NC(=O)c4ccc(C(C)(C)C)cc4)ccc32)cc1	.	4.3%	3.16µM*
Cc1cc(Br)c(OCc2ccc(C(=O)N/N=C3\CC4CC=CC34)cc2)c(Br)c1 (stereo not drawn)	0.1%	-6.5%	20µM*
NC(=O)c1sc2nc3c(c(-c4ccco4)c2c1N)CCCC3	4.3%	.	.
Cc1cc(-c2csc(NC(=O)c3cc4ccccc4o3)n2)c(C)n1C	-3.7%	-5.8%	15.8µM*
COC(=O)c1cccc(-c2ccc(C(c3c(C)[nH][nH]c3=O)c3c(C)[nH][nH]c3=O)o2)c1	14.1µM*	.	.
CCOC(=O)[C@]1(CC(=O)O)CCCC1=O	.	3.5%	-6.9%
SMILES	FBPA Giardia inh	Cruzain inh Det	Cruzain inh noDet
CCCCOC(OCCCC)[C@H](O)CSc1ccc2ccccc2c1	-3.1%[12.9 µM]	.	.
CCc1ccc(C2C(C#N)=C(N)SC(N)=C2C#N)s1	?	-27.3%	15.8µM*
O=C(Nc1ccc(Cl)c(Cl)c1)c1cc(S(=O)(=O)N2CCN(c3cccc(Cl)c3)CC2)ccc1F	.	0.5%	3.16µM*
COc1cccc(Cn2c(=O)n(-c3ccc(C)c(F)c3)c(=O)c3sc4ccccc4c32)c1	.	-3.1%	-6.5%
O=C(NCc1ccc(Cl)cc1)c1ccc2c(c1)NC(=O)C(CS(=O)(=O)Cc1ccccc1Cl)N2 (stereo not drawn)	.	-2.8%	25.1µM*
Cc1cc(O)c(C(C[N+](=O)[O-])c2ccc(Cl)cc2)c(=O)o1 (stereo not drawn)	4.6%	0.4%	-15.1%
CC(=O)Nc1nc(C)c(-c2csc(Nc3cccc(C(C)=O)c3)n2)s1	-29.5%	.	.
CC(Nc1oc(-c2ccc(COc3ccccc3)o2)nc1C#N)c1ccccc1 (stereo not drawn)	.	-2.7%	20µM*
Nc1c(C(=O)Nc2ccc(OC(F)(F)F)cc2)nnn1Cc1ccccc1	.	0.9%	-3.1%
COc1ccc(/C=C/C(=O)Nc2ccc(-n3nncc3-c3ccc(OC)c(OC)c3)cc2)cc1OC	7.1%	-14.7%	?
O=C(Nc1cc(Cl)ccc1Cl)c1ccc(-c2ccccc2)cc1	7.3%	-5.7%	-16.9%
COc1ccc(NC(=O)c2ccc3c(c2)CCN3S(=O)(=O)c2ccc(C)cc2)cc1Cl	.	1.1%	7.94µM*
CCn1c(C(=O)NCc2ccccc2OC)cc2sccc21	.	-7.0%	-2.4%
COc1cccc(-c2nn3c(-c4ccccn4)nnc3s2)c1	14.7%	-2.3%	0.5%
CCOc1ccccc1NC(=O)N1CCC2(CC1)Oc1ccccc1C(=O)N2Cc1ccccc1F	.	-12.0%	-4.5%
Cc1cccc(NC(=S)NC(=O)/C=C/c2ccco2)c1	-15.4%	.	.
COc1ccc(NC(=O)Nc2nnc(Cc3ccccc3)s2)cc1	10.1%	.	.
COc1cc(NC(=O)CN2C(=O)NC(C)(c3ccc4ccccc4c3)C2=O)c(C)cc1[N+](=O)[O-] (stereo not drawn)	1.3%	-7.5%	20µM*
COc1cc(C(=O)Nc2nc(-c3ccc(Cl)cc3)c(C)s2)ccc1OCC(=O)Nc1ccc(F)cc1	0.6%	-1.5%	15.8µM*
COc1ccc(CNC(=O)CSc2nnc(C)c3c(C)n(-c4ccccc4)nc23)c(OC)c1	.	-7.3%	6.8%
Fc1cccc(Cl)c1CNCCSc1nnnn1-c1ccccc1	.	2.5%	12.6µM*
CCOc1ccc(NC(C)=O)cc1N	.	1.4%	-6.7%
CCOc1ccc(NC(=O)c2c(NC(=O)c3ccccc3Br)sc3c2CCC(C)C3)cc1 (stereo not drawn)	.	-3.8%	6.3%
Cc1ccc2oc(C(=O)N(Cc3ccccc3F)C3CCS(=O)(=O)C3)c(C)c2c1 (stereo not drawn)	.	-8.7%	4.3%
COc1ccc(NC(=O)Nc2nnc(-c3ccccc3SCc3ccccc3)s2)cc1	1.1%	7.9%	10µM*
COc1cccc(NC(=O)Nc2nnc(-c3ccccc3SCc3ccccc3)s2)c1	7.6%	5.2%	3.16µM*
Cc1ccc(CN(C(=O)COc2cccc([N+](=O)[O-])c2)c2ccccn2)o1	.	-4.2%	-1.9%
COc1ccc(C(O)C2=CCCC2=O)cc1 (stereo not drawn)	-0.8%	-0.3%	-15.5%
O=C(COc1ccc(/C=N/NC(=O)c2cc3ccccc3o2)cc1Cl)Nc1ccccc1	-7.8%	22.4µM*	20µM*
